# VLA-4 inh: inhibition in a human VLA-4 binding assay; VLA-4 expressing cells, ligand binding flow cytometry; 0.2% of 330,000 active; P13612; inhibition, % (about 7 µM as worked out from the volumes in the protocol); in the data active means inhibition above about 50%
# Platelet DG rel: modulates dense granule release in human platelets; human platelet-rich plasma, SFLLRN dense granule ATP release, luminescence; inhibition, %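 (compounds screened at 7.5 µM in platelet-rich plasma)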; 0.22% of 300,000 active;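 active means mean replicate score, as percent of positive control, at or above 50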
# CHT block: human CHT choline transport inhibition. B-score at 10 µM. Q9GZV3. AID 488975. 0.86% of 310,000 active. CHT-expressing cells, membrane potential dye, choline response; hits give low values;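 active means B-score over 3 SD under the library average, and starting fluorescence ratio not unusually high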;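 further: choline stimulus applied at its EC90 after an EC20 pre-addition; B-score computed on integrated fluorescence ratio after choline addition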
# Target sequence (Q9GZV3 whole entry, looked up): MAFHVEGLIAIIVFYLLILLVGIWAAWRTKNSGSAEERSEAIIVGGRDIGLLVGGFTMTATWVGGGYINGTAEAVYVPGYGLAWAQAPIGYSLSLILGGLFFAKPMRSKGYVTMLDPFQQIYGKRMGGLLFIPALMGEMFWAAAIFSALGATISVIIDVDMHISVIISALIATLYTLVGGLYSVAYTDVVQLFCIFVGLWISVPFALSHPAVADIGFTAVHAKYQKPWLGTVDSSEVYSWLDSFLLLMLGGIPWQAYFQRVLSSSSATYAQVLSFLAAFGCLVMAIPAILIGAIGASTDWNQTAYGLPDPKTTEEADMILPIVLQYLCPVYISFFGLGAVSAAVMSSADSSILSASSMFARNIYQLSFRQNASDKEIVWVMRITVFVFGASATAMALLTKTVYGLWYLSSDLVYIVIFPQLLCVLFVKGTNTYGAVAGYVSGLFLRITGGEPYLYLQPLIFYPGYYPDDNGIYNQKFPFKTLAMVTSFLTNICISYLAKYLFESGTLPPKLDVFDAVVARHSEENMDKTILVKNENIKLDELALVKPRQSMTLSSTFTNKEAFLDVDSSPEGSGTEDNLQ
# CHT allo act: human CHT allosteric activation; Q9GZV3; 0.49% of 310,000 active; CHT-expressing cells, membrane potential dye, choline EC20; hits give high values; LV-AA mutant CHT in HEK293 cells; B-score at 10 µM;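 active means initial fluorescence not abnormally high and integrated response B-score, plate-corrected, over 3 SD above library mean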
# AI-2 QS mod: modulates the Vibrio harveyi AI-2 quorum sensing system; 0.4% of 300,000 active; Vibrio harveyi JMH597 AI-2 luminescence/OD600 ratio, 9 h; hits give low values; strain lacks LuxN and CqsS sensors; 0 = neutral-control median; activity change, % at 7.5 µM; in the data active means activity change below about -75%, passing the limit was not always enough;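 further: luminescence divided by OD600 gain over 9 h not by final OD600 alone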
# HIF act: HIF pathway transcriptional activation. U2OS HRE-luciferase reporter, luminescence; normalized: DMSO 0%, desferrioxamine 100%. activation, % at 7.5 µM (by protocol). 0.32% of 300,000 active. AID 1910;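 active means mean activation of at least 10% of the iron chelator positive control signal, with at least half of replicates also reaching 10%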
# CHT block conf: human CHT inhibition, confirmatory screen | 70% of 2,400 active | AID 493221 | CHT activity remaining % of control (hits give low values), % at 10 µM | CHT-expressing cells, choline membrane potential dye; LV-to-AA substituted CHT, HEK293 cells | shares compounds with CHT block;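 active means choline transporter activity left, mean of duplicates at 10 µM, below buffer-only control mean minus 3 SD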;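 further: depolarization triggered by choline at its EC90 following an EC20 pre-addition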
# HEK293 MPD ctr: activity in parental HEK293 cells lacking CHT; shares compounds with CHT block; membrane potential dye, choline response; active = decrease or increase beyond buffer ±3SD; membrane potential ratio readout (active if shifted either direction beyond buffer ±3SD; no single direction) at 10 µM; 4% of 2,400 active; AID 493222;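 further: parental cells lack the transporter so any hit is non-specific; ratio is peak minus trough fluorescence over baseline after EC90 choline challenge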
# Numbers stand for hits; i = inactive; nt = no result given. The list is not random: actives were taken first. Their share in the collection is about 2.2%.
SMILES,VLA-4 inh,Platelet DG rel,CHT block,CHT allo act,AI-2 QS mod,HIF act,CHT block conf,HEK293 MPD ctr
COc1ccc(NC(C)(C)c2nnnn2-c2c(C)cccc2C)cc1,i,i,-5.4,i,i,i,59%,i
Cc1ccc(OCC(=O)NCCCNC(=O)c2ccncc2)cc1C,i,i,i,i,i,i,nt,nt
COc1ccccc1C(CNC(=O)c1cccc(NS(=O)(=O)c2ccc(C)c(F)c2)c1)N1CCCC1 (stereo not drawn),i,i,-5.55,i,i,i,14.8%,i
NC(=O)CC(NC(=O)c1ccccc1)c1ccc(N2CCCCCC2)c([N+](=O)[O-])c1 (stereo not drawn),i,i,-8.6,i,i,i,13%,i
CCN(CC)c1ccc(NC(=S)NC(=O)Cc2ccccc2)cc1,i,i,i,i,i,i,nt,nt
CCc1c(C2(O)CCCCC2)[nH]c2cc(C(F)(F)F)ccc12,i,i,-5.7,i,i,i,53%,i
COc1ccc(S(=O)(=O)N2CCC(C(=O)N3CCc4ccccc4C3)CC2)cc1,i,i,-5.8,i,i,i,49%,i
Oc1c(Cl)cc(Cl)cc1C=Nc1ccc2c(c1)OCCO2,i,i,-5.1,i,i,i,62%,i
COc1ccc(OCC(O)CN2CCc3ccccc3C2)cc1 (stereo not drawn),i,i,i,i,i,i,nt,nt
Cc1cccc(NC(=O)COC(=O)c2nn(C)c(=O)c3ccccc23)c1C,i,nt,nt,nt,nt,nt,nt,nt
Cc1ccc(-c2csc(NC(=O)c3cccc(C)c3)c2C(=O)O)cc1,i,i,-7.7,i,i,i,43%,i
CN1CCN(CCC(=O)N/N=C/c2ccccc2F)CC1,i,i,i,i,i,i,nt,nt
Cc1ccc(S(=O)(=O)N/N=C/c2cc(Br)ccc2O)cc1,i,i,-5.6,i,i,i,67%,i
C=CCSc1nc2ccccc2n1Cc1nnc(-c2cccs2)o1,i,i,-6.2,i,i,i,59%,i
O=c1c2cc(Br)ccc2nc(-c2ccc([N+](=O)[O-])cc2)n1O,i,i,-6.3,i,-167,i,38%,i
COc1cc2c(C#N)c(N3CCOCC3)nc(N)c2c(N)n1,i,i,i,i,i,i,nt,nt
Nc1ccc(Cl)c[n+]1Cc1cccc2cccnc12,i,i,i,i,i,i,nt,nt
CSc1nnnn1-c1c(C)cccc1C,i,i,i,i,i,i,nt,nt
Cn1c(=O)c2c(ncn2CC(=O)OCC(=O)NNC(=O)c2ccc(Cl)cc2)n(C)c1=O,i,nt,nt,nt,nt,nt,nt,nt
CN(C)c1ccc(C(C(=O)NCc2ccccc2)N(Cc2cccnc2)C(=O)c2snc(C(N)=O)c2N)cc1 (stereo not drawn),nt,i,nt,nt,i,i,nt,nt
CSCC[C@H](NC(=O)C1CCN(S(=O)(=O)c2ccc(C)cc2C)CC1)c1nc2ccccc2[nH]1,i,nt,nt,nt,nt,nt,nt,nt
CCOc1ccccc1N1CCN(C(=O)C(F)(F)F)CC1,i,i,-6.2,i,i,i,i,i
Cc1oc(-c2ccc(Cl)cc2)nc1CS(=O)CC(=O)NC(C)c1ccccc1 (stereo not drawn),i,i,-6.46,i,i,i,39.3%,i
CCOC(=O)c1sc(NC(=O)CCN2CCN(C)CC2)c(C(=O)OCC)c1C,i,i,-5.27,i,i,i,46.9%,i
Cc1cc(NC(=O)Cc2ccccc2)c2ccccc2n1,i,i,i,i,i,i,nt,nt
CCC(Oc1ccc2c(c1)C(=O)CC(C)(C)O2)C(=O)NCCN1CCCCCC1 (stereo not drawn),i,i,-6.41,i,i,i,31.0%,i
COc1ccc(N(C)S(=O)(=O)c2cccc(C(=O)NC3CCCCC3C)c2)cc1 (stereo not drawn),i,i,-5.5,i,i,i,59%,i
Cc1cccc(C)c1OCc1cc(C(=O)N(C)Cc2cc(C3CC3)n[nH]2)no1,i,i,i,i,i,i,nt,nt
